# Reference: PubChem BioAssay (Tox21)
# Unmarked numbers belong to inactive results. Inconclusive results are not listed. Where a call stands in place of a potency, no number is given. Activity calls are given as the source filed them. Unless noted, calls come from the whole dose curve; as a rule, active = well fitted curve in the direction sought with a large enough effect in the repeat runs; inconclusive = weak or mixed curves; inactive = no such curve, though single readings can be large; an effect the other way counts as inactive or inconclusive.
# What was measured:
# [1] = biological target: Luciferin 4-monooxygenase (Photinus pyralis) (UniProt P08659); assay: qHTS assay to identify small molecule inhibitors of firefly luciferase (AID 1224835); note: nearly all actives have a fitted effect of over 25% in size; note: potency is the fitted concentration of half-maximal effect
# Method in brief: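 Inhibition of purified Photinus luciferase is measured by luminescence. Substrate levels (D-luciferin, ATP) sit at their KM values. Each compound is tested in a concentration series.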
# [2] = qHTS assay to identify small molecule agonists of the constitutive androstane receptor (CAR) signaling pathway - cell viability counter screen (AID 1224836); note: nearly all actives have a fitted effect of over 45% in size; note: potency is the fitted concentration of half-maximal effect
# Method in brief: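 HepG2 cells stably carrying hCAR and a CYP2B6-2.2kb reporter; 15-concentration compounds plus PK11195 (final 0.75 uM), 23 hr at 37 C/5% CO2. Viability read by CellTiter-Fluor fluorescence.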
# [3] = qHTS assay to identify small molecule antagonists of the constitutive androstane receptor (CAR) signaling pathway - cell viability counter screen (AID 1224837); note: nearly all actives have a fitted effect of over 45% in size; note: potency is the fitted concentration of half-maximal effect
# Method in brief: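 Multiplexed cytotoxicity read-out for the CAR antagonist screen: double-stable HepG2-CYP2B6-hCAR cells co-treated with 50 nM CITCO (final) and compound over 15 concentrations, incubated 23 hr, then assessed by CellTiter-Fluor fluorescence.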
# [4] = biological target: Nuclear receptor subfamily 1 group I member 3 (Homo sapiens) (UniProt Q14994); assay: qHTS assay to identify small molecule antagonists of the constitutive androstane receptor (CAR) signaling pathway (AID 1224838); note: nearly all actives have a fitted effect of over 40% in size; note: potency is the fitted concentration of half-maximal effect
# Method in brief: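 Compounds were titrated across 15 concentrations onto HepG2 cells double-stably expressing hCAR and a CYP2B6-2.2kb reporter, together with 50 nM CITCO (final). After 24 h at 37 C, luciferase activity was measured by luminescence.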
# [5] = biological target: Nuclear receptor subfamily 1 group I member 3 (Homo sapiens) (UniProt Q14994); assay: qHTS assay to identify small molecule agonists of the constitutive androstane receptor (CAR) signaling pathway (AID 1224839); note: nearly all actives have a fitted effect of over 15% in size; note: potency is the fitted concentration of half-maximal effect;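 for activation: HepG2 cells stably carrying human CAR and a CYP2B6 luciferase reporter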
# Method in brief: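 HepG2 cells stably co-transfected with hCAR and a CYP2B6-2.2kb luciferase reporter; compounds at 15 concentrations with 0.75 uM PK11195 present. After 24 hr at 37 C, luciferase read by ONE-Glo luminescence.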
# [6] = qHTS assay to identify small molecule antagonists of the estrogen related receptor signaling pathway with the pleiotropic PPARgamma coactivator (PGC) from Tox21 10K library (AID 1224841; call rule not given here; note: actives are mostly falling curves and most rising ones were filed inactive; nearly all actives have a fitted effect of over 50% in size; note: potency is the fitted concentration of half-maximal effect)
# Method in brief: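 Antagonism in this quantitative HTS is taken from loss of luciferase signal in PGC/ERR cells. Cells (2,000/well) are treated with compounds in DMSO after a 6 h settling period and read by One-Glo luminescence after 18 h.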
# [7] = qHTS assay to identify small molecule agonists of the estrogen related receptor signaling pathway with the pleiotropic PPARgamma coactivator (PGC) from Tox21 10K library (AID 1224842); note: nearly all actives have a fitted effect of over 15% in size
# Method in brief: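 Luminescence from One-Glo (30 min, room temperature) measured after PGC/ERR cells had 18 h at 37 C with pinned compound (23 nL in DMSO). Cells had been seeded at 2,000 per well and pre-incubated 6 h.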
# [8] = qHTS assay to identify small molecule agonists of H2AX (AID 1224845; active = well fitted activation curve with a large enough effect in the signal ratio in the repeat runs, not every such curve was filed as active; the % refers to the signal ratio; note: potency is the fitted concentration of half-maximal effect)
# Method in brief: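 Phospho-H2AX Ser139 measured by HTRF (ex 320 nm; em 665 and 620 nm) after 24 hr antibody incubation. Compounds, 15 concentrations, 0.76% DMSO, were applied to CHO-K1 cells for 3hr at 37C before lysis.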
# [9] = qHTS assay to identify small molecule agonists of the hypoxia (HIF-1) signaling pathway (AID 1224846; active = well fitted activation curve with a large enough effect in the signal ratio in the repeat runs, not every such curve was filed as active; the % refers to the signal ratio)
# Method in brief: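 Steps: seed ME-180 HRE-bla cells (2,000/well, 0.5% dialyzed FBS); incubate 5 hrs at 37C; pin-transfer compounds or DMSO; incubate 17 hrs; add LiveBLAzer B/G substrate CCF4-AM; measure reporter activation by FRET.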
# [10] = qHTS assay to identify small molecule agonists of H2AX - cell viability counter screen (AID 1224847; calls by dose curve; note: nearly all actives have a fitted effect of over 30% in size; note: potency is the fitted concentration of half-maximal effect)
# Method in brief: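 CHO-K1 cells plated overnight at 37C, then exposed 3 h at 37C to compounds at 15 concentrations (0.76% DMSO final). Viability by CellTiter-Glo luminescence after 30 min at room temperature.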
# [11] = qHTS assay to identify small molecule antagonists of the estrogen related receptor (ERR) signaling pathway from Tox21 library (AID 1224848); note: potency is the fitted concentration of half-maximal effect; nearly all actives have a fitted effect of over 50% in size
# Method in brief: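 Reading was by luminescence 30 min after ONE-Glo addition. Before that, ERR cells at 2,000 per well had rested 6 h at 37 C/5% CO2 and then received pin-tooled compounds in DMSO for 18 h at 37 C.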
# [12] = qHTS assay to identify small molecule agonists of the estrogen related receptor (ERR) signaling pathway from Tox21 library (AID 1224849; calls by dose curve; note: nearly all actives have a fitted effect of over 15% in size); conditions: ERR reporter cell line, ONE-Glo luciferase, 18 h; at 92.4 µM (top of the series) unless noted
# Method in brief: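 Agonist signal is luciferase luminescence from an ERR reporter cell line treated 18 h at 37 C with DMSO-dissolved compounds, read 30 min after ONE-Glo addition at room temperature.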
# [13] = qHTS RealTime-Glo MT Cell Viability Assay in HEK293 cells - 32 hour (AID 1224868); note: nearly all actives have a fitted effect of over 50% in size; note: potency is the fitted concentration of half-maximal effect
# Method in brief: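 Tox21 10K qHTS, HEK293, 600 cells/well, RealTime-Glo reagent co-dispensed with cells; 5 h preincubation, compound by pintool, 37 C, luminescence at 0–40 h.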
# [14] = A CellTox Green Cytotoxicity Assay to monitor cytotoxicity in HEK293 cells - 0 hour (AID 1224869); note: nearly all actives have a fitted effect of over 50% in size
# Method in brief: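 Cytotoxicity was tracked continuously in HEK293 cells by a DNA-binding dye excluded from viable cells. Compounds were transferred in DMSO 5 h after seeding; fluorescence was recorded at intervals up to 40 h.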
# [15] = qHTS RealTime-Glo MT Cell Viability Assay in HepG2 cells - 24 hour (AID 1224867); note: nearly all actives have a fitted effect of over 50% in size; note: potency is the fitted concentration of half-maximal effect
# Method in brief: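 Cells + NanoLuc/prosubstrate dispensed (600 cells/well) → 5 h at 37 C/5% CO2 → compounds in DMSO transferred → 40 h incubation at 37 C, luminescence read at 0, 8, 16, 24, 32, 40 h.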
# [16] = qHTS RealTime-Glo MT Cell Viability Assay in HepG2 cells - 40 hour (AID 1224870); note: nearly all actives have a fitted effect of over 50% in size; note: potency is the fitted concentration of half-maximal effect
# Method in brief: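 Real-time viability: cells seeded at 600 per well together with NanoLuc and cell-permeant prosubstrate, compounds added after 5 h incubation. Luminescence tracked at 0, 8, 16, 24, 32 and 40 h of exposure.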
# [17] = qHTS assay to identify small molecule antagonists of the estrogen related receptor signaling pathway with the pleiotropic PPARgamma coactivator (PGC) from Tox21 10K library - cell viability counter screen (AID 1224840; active = well fitted cell-killing curve with a large enough effect in the repeat runs, not every such curve was filed as active; note: nearly all actives have a fitted effect of over 40% in size; note: potency is the fitted concentration of half-maximal effect)
# Method in brief: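 Step one, plate 2,000 PGC/ERR cells per well; step two, incubate 6 h at 37 C/5% CO2; step three, pin-transfer compounds; step four, incubate 17.5 h; step five, add CellTiter-Fluor and read fluorescence after 30 min.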
# [18] = biological target: Thyrotropin receptor (Homo sapiens) (UniProt P16473); assay: qHTS assay to identify small molecule agonists of the thyroid stimulating hormone receptor (TSHR) signaling pathway (AID 1224843; calls by dose curve; note: nearly all actives have a fitted effect of over 45% in size; note: potency is the fitted concentration of half-maximal effect)
# Method in brief: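 HEK293 cells stably bearing the thyrotropin receptor were plated at 800 cells/well and challenged with compound (30 min, RT). Accumulated cAMP was quantified via cAMP-d2 competing for cryptate-tagged antibody.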
# [19] = qHTS assay to identify small molecule agonists of the hypoxia (HIF-1) signaling pathway - cell viability counter screen (AID 1224844; calls by dose curve; note: nearly all actives have a fitted effect of over 50% in size; note: potency is the fitted concentration of half-maximal effect)
# Method in brief: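 Tox21 10K compounds were added to HRE-bla ME-180 cells (0.5% dialyzed FBS) and incubated 17 hrs at 37C; ATP-based CellTiter-Glo luminescence then reported cell viability in the same wells.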
# Sequence of Nuclear receptor subfamily 1 group I member 3 (Homo sapiens) (Q14994 whole entry, looked up): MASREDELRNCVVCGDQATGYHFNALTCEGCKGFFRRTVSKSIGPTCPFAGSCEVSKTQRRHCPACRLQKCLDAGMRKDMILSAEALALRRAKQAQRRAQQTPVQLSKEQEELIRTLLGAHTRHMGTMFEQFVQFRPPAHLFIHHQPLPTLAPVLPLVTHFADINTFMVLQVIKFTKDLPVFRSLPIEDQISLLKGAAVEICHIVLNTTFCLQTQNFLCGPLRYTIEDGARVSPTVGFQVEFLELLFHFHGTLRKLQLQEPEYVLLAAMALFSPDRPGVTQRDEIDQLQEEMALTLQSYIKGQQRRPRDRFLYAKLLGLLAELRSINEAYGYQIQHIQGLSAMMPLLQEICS
# Sequence of Thyrotropin receptor (Homo sapiens) (P16473 whole entry, looked up): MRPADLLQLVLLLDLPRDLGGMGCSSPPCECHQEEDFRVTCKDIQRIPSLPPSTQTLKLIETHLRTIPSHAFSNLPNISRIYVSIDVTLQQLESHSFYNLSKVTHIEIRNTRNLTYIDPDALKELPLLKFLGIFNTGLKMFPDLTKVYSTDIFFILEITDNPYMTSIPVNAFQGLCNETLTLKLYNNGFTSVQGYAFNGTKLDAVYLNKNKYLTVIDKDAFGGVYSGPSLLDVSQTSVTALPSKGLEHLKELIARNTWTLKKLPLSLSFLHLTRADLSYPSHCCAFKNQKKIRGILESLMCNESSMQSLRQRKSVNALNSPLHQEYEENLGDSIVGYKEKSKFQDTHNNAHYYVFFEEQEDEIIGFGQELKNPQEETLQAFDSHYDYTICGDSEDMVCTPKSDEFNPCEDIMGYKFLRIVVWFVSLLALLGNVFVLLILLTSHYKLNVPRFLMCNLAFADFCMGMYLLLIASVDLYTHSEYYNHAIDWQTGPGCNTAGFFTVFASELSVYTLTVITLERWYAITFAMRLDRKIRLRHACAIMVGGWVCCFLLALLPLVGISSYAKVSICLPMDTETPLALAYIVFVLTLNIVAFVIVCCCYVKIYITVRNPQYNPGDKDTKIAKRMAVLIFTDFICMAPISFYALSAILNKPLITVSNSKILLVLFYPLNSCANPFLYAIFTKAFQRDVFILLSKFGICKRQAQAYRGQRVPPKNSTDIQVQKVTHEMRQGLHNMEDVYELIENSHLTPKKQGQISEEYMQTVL
# Sequence of Luciferin 4-monooxygenase (Photinus pyralis) (P08659 whole entry, looked up): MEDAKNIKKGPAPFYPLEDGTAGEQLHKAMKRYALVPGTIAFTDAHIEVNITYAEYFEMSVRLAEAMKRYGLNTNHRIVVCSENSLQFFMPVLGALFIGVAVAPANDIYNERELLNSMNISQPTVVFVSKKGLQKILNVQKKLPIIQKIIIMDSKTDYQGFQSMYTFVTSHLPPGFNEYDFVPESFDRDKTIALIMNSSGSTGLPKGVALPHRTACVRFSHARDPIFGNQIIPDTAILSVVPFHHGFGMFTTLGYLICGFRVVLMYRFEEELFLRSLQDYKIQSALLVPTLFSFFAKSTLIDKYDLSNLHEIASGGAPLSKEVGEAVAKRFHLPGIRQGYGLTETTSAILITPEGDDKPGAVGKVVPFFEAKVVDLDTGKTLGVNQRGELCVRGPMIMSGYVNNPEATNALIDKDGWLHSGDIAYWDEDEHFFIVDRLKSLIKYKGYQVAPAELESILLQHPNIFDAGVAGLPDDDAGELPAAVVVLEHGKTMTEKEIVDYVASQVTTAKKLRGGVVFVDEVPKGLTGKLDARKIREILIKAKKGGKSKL
Compound,Potency [1],Potency [2],Potency [3],Potency [4],Potency [5],Potency [6],Potency [7],Potency [8],Potency [9],Potency [10],Potency [11],"activity change, positive = activation [12]",Potency [13],Potency [14],Potency [15],Potency [16],Potency [17],Potency [18],Potency [19]
CCC1=C[C@@H]2CN(C1)Cc1c([nH]c3ccccc13)[C@@](C(=O)OC)(c1cc3c(cc1OC)N(C)[C@H]1[C@@](O)(C(=O)OC)[C@H](OC(C)=O)[C@]4(CC)C=CCN5CC[C@]31[C@@H]54)C2,inactive,4.22 µM (active),2.37 µM (active),0.106 µM (active),inactive,inactive,inactive,inactive,inactive,inactive,18.8 µM (active),-48.8% [at 42.5 µM],0.0151 µM (active),inactive,,,,,
S=c1[nH]c2ccccc2s1,39.9 µM (active),inactive,inactive,inactive,54.5 µM (active),6.11 µM (active),inactive,,inactive,inactive,54.5 µM (active),-59.1%,inactive,,inactive,inactive,,,
CC(C)(C)NC(=O)[C@@H]1C[C@@H]2CCCC[C@@H]2CN1C[C@@H](O)[C@H](Cc1ccccc1)NC(=O)[C@H](CC(N)=O)NC(=O)c1ccc2ccccc2n1,inactive,31 µM (active),24.7 µM (active),,inactive,27.7 µM (active),inactive,51.2 µM (active),,,19.6 µM (active),-72.5%,19.7 µM (active),inactive,55.7 µM (active),,31 µM (active),27.7 µM (active),55.7 µM (active)
N=C1N=C(N)c2cc3ccccc3cc21,inactive,24.3 µM (active),,,,inactive,,,,127 µM (active),68.6 µM (active),2.31% (active),19.5 µM (active),inactive,47.6 µM [cytotoxic] (active),24.5 µM [cytotoxic] (active),27.3 µM (active),6.86 µM (active),15.5 µM (active)
CCOc1ccc2nc3cc(N)ccc3c(N)c2c1,inactive,inactive,inactive,2.66 µM (active),inactive,,,inactive,,inactive,,,15.1 µM (active),inactive,10.7 µM (active),8.49 µM (active),,inactive,
COc1ccc(-c2ccc3cc(C(=O)O)ccc3c2)cc1C12CC3CC(CC(C3)C1)C2,inactive,inactive,inactive,,inactive,inactive,inactive,,,inactive,,-10.4% [at 42.5 µM],5.35 µM (active),inactive,,,,inactive,13.4 µM (active)
CCCC/C=C/CCCCO,inactive,inactive,inactive,,,,,inactive,inactive,inactive,,,inactive,inactive,inactive,inactive,inactive,inactive,inactive
CCCCN(CCCC)c1ccc(C(=O)c2ccccc2C(=O)O)c(O)c1,inactive,inactive,inactive,,,inactive,inactive,,,,55 µM (active),-39.4%,inactive,inactive,inactive,inactive,inactive,inactive,
CCN(CC)CCCC(C)Nc1c2ccc(Cl)cc2nc2ccc(OC)cc12 (centres undefined),inactive,inactive,,,,,,,,inactive,,,2.68 µM (active),inactive,6.74 µM (active),5.35 µM (active),,,16.9 µM (active)
NC(=O)CC[C@@H]1NC(=O)[C@H](Cc2ccccc2)NC(=O)[C@H](Cc2ccc(O)cc2)NC(=O)CCSSC[C@@H](C(=O)N2CCC[C@H]2C(=O)N[C@@H](CCCN=C(N)N)C(=O)NCC(N)=O)NC(=O)[C@H](CC(N)=O)NC1=O,inactive,inactive,inactive,inactive,,,,inactive,inactive,,,,inactive,inactive,inactive,inactive,inactive,inactive,inactive
O=[N+]([O-])c1ccccc1Nc1ccccc1,inactive,inactive,inactive,inactive,,,,inactive,inactive,inactive,,,inactive,inactive,inactive,inactive,inactive,inactive,inactive
CN(C)CCCOC1(Cc2ccccc2)CCCCCC1,inactive,inactive,inactive,,,,,inactive,inactive,inactive,,,inactive,inactive,inactive,inactive,inactive,inactive,inactive
OCCCCCCCCCCCCBr,inactive,inactive,inactive,inactive,,,,inactive,inactive,,,,9.92 µM (active),,inactive,inactive,,inactive,44.3 µM (active)
Oc1cc2ccccc2c2ccccc12,79.6 µM (active),17.2 µM (active),13.7 µM (active),,,,,17.9 µM (active),,28.4 µM (active),,,11 µM (active),inactive,11 µM (active),11 µM (active),,,7.76 µM (active)
Cc1c(C)c2c(c(C)c1O)CCC(C)(COc1ccc(CC3SC(=O)NC3=O)cc1)O2 (centres undefined),inactive,inactive,inactive,inactive,inactive,,,inactive,inactive,inactive,,,38.9 µM (active),inactive,inactive,inactive,,inactive,inactive
